This is a sample that favours compounds with a hit; in the whole collection about 3.6% have one here.
AmpC inh no detg – blocks E. coli AmpC beta-lactamase in detergent-free assay | P00811 | AmpC nitrocefin hydrolysis, absorbance 480 nm, 0.0001% Triton | Potency, µM (titrated, usually from 57.1 µM), inactives show at the highest dose activity change, negative = inhibition, actives largely listed as inhibitors | hit rate 0.52% among 330,000 | AID 485341;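 note: plate controls were no compound for no effect and no enzyme for full effect; nearly all actives have a fitted effect of over 20% in size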
Target sequence (P00811 whole entry, looked up): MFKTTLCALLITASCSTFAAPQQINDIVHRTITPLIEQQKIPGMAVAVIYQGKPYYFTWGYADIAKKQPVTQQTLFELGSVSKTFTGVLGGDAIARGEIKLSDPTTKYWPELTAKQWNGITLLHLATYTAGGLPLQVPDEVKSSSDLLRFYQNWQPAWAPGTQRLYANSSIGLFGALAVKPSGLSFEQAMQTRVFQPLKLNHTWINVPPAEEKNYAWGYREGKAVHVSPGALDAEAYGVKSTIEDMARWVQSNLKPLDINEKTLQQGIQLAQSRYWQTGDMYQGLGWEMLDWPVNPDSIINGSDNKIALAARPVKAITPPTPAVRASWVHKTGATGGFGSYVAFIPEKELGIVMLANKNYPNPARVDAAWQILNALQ
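20 mM phosphate pH 7.0 + 0.01% (detergent screen) or 0.0001% Triton X-100; 5.3 nM AmpC reagent; cpd preinc 15 min RT; nitrocefin (800 uM stock) to start; A480 q20 s × 4 min; Activity was normalised to no-enzyme and no-compound control wells.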
Giardia FBPA inh – inhibitors of Giardia lamblia fructose-1,6-bisphosphate aldolase. hit rate 0.71% among 290,000. A8B2U2. purified Giardia FBPA. Potency, µM (series often up to 59.6 µM), for the others: at the top dose activity, negative = inhibition, actives largely listed as inhibitors. AID 2451; note: nearly all actives have a fitted effect of over 55% in size
Target sequence (A8B2U2 whole entry, looked up): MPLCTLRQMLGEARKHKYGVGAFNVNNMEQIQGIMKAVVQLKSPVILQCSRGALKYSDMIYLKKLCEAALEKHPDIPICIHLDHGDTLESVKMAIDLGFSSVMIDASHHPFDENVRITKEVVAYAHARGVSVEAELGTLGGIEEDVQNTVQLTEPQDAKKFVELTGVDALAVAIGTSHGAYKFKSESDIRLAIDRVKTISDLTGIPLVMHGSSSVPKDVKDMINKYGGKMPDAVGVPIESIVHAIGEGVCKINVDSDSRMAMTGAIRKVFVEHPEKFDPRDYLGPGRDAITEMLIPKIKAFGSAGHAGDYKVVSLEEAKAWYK
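Giardia FBPA (40 nM reagent) was preincubated 10 min at RT with compound (up to 57.5 uM final), then substrate plus GAPDH/TPI/NAD/arsenate coupling system with diaphorase/resazurin was added; resorufin fluorescence (525/598 nm) was read after 20 min.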
AmpC detergent – AmpC beta-lactamase inhibition with detergent present; P00811; AmpC hydrolysis of nitrocefin, absorbance 480 nm, 0.01% Triton; Potency, µM (highest dose often 114 µM), for the others: at the highest dose activity change, negative = inhibition, actives largely listed as inhibitors; hit rate 0.041% among 370,000; AID 485294;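 note: 0% = no-compound wells and -100% = no-enzyme wells; nearly all actives have a fitted effect of over 25% in size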
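AmpC (5.3 nM in the dispensed reagent) in 20 mM phosphate pH 7.0 with 0.01% (detergent screen) or 0.0001% Triton X-100 was preincubated with compounds for 15 min at room temperature. Nitrocefin was then added from an 800 uM solution, and hydrolysis was followed at 480 nm.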
Sm TGR inh – S. mansoni TGR enzyme inhibition | hit rate 3% among 360,000 | AID 485364 | Potency, µM (doses to about 114 µM), inactives show at the top dose activity change, negative = inhibition, hits mostly inhibitors | purified TGR, DTNB reduction, TNB absorbance 405 nm; note: nearly all actives have a fitted effect of over 60% in size
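First, TGR (20 nM dispensed) and NADPH were mixed with compound. Second, a 15 min room-temperature incubation followed. Third, further NADPH and then DTNB were added to start the reaction. Finally, TNB absorbance was monitored kinetically.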
The depositor's hits bear a star; ? = inconclusive; . = no result given; [ ] = another dose, or the depositor's remark. Calls come from the whole dose curve; as a rule, active = well fitted curve in the direction sought with a large enough effect; inconclusive = small, poorly fitted or top-dose-only effect, or another doubt; inactive = no such curve, though single readings can be large; an effect the other way counts as inactive or inconclusive. Unless noted, % is set by controls: 0 for no effect and ±100 for the full control effect; potency is the fitted concentration of half-maximal effect.

SMILES	AmpC inh no detg	Giardia FBPA inh	AmpC detergent	Sm TGR inh
CCN(CC(=O)Nc1c(F)cccc1F)C(=O)CCN1C(=O)C2CCCCC2C1=O (stereo unspecified)	4%	.	?	1%
O=C1c2ccccc2CC1Sc1nnc(-c2ccncc2)o1 (stereo unspecified)	-17%	-5%	5%	16µM*
Cc1cc(C(=O)CCl)c(C)n1-c1cccc(S(=O)(=O)N2CCOCC2)c1	-13%	-1%	11%	3.5µM*
CCN(CC)C(=O)c1ccc2c(c1)N(Cc1ccccc1F)C(=O)c1ccccc1S2=O (stereo unspecified)	.	.	14%	1%
CC(C)NC(=O)[C@H](CSCc1ccccc1)N1Cc2ccccc2C1=O	1%	6%	?	-1%
CN(C)c1ccc(CN(C(=O)c2cc3ccccc3oc2=O)C2CCS(=O)(=O)C2)cc1 (stereo unspecified)	-4%	.	-6%	-5%
Oc1ccccc1O	-22%	-18%	?	16µM*
O=[N+]([O-])c1ccc(O)c(C(C#Cc2ccccc2)N2CCOCC2)c1 (stereo unspecified)	8.9µM*	9%	-3%	-7%
O=C(CC(Nc1ccc(Cl)cc1Cl)C(=O)O)c1ccccc1 (stereo unspecified)	-17%	3%	4%	3.2µM*
CC1=C[C@@H]2c3cccc4[nH]cc(c34)C[C@H]2N(C)C1	-17%	-3%	?	2.2µM*
CCOc1ccccc1NC(=O)CSc1ccc(-c2ccco2)nn1	32µM*	.	0%	18µM*
CNc1ccc(Br)cc(C(=O)/C=C/c2cccc(OC)c2)c1=O	-45%	?	-1%	3.2µM*
C/C(CCc1oc2c(Br)cc(Br)cc2c1-c1ccc(C)o1)=N\O	-46%	-9%	0%	16µM*
COc1ccc(/C=N/NC(=O)c2ccccc2OCc2ccccc2)c(OC)c1	-28%	-6%	-1%	2%
CCCCCc1c(C)c(C#N)c2nc3ccccc3n2c1-n1ccnc1C	6%	-10%	-2%	4%
CCN(CC)C(=O)c1sc2nc(-c3cccs3)cc(-c3ccc(Cl)cc3)c2c1N	-34%	3%	2%	10%
COCCCn1c(=O)c2sccc2n2c(CCCC(=O)NC3CCC(C)CC3)nnc12 (stereo unspecified)	.	.	21%	0%
COC(=O)C1=C(C)N(CCC2=CCCCC2)C(=O)C1	-4%	?	1%	32µM*
COC(=O)C1=C[C@@H](C(=O)OC)[C@@H]2C3=C(C(=O)[C@@]2(CC(C)C)NC(=O)c2ccccc2)[C@H](C)n2c(=O)n(-c4ccccc4)c(=O)n2[C@@H]3C1	.	-9%	.	.
CCOc1ccccc1C1CC(c2cccs2)=NN1S(C)(=O)=O (stereo unspecified)	-2%	0%	-1%	4µM*
COc1nn(-c2ccccc2)c(=O)c(Cl)c1Cl	-6%	6%	?	22µM*
O=C(Nc1cccc(C(F)(F)F)c1)c1ccc2snnc2c1	.	.	16%	?
Cc1nc2scc(C)n2c(=O)c1S(=O)(=O)NCc1ccc(F)cc1	-6%	.	-11%	-11%
Cc1cc(C)c(NC(=O)C2CCN(C(=O)N3CCOc4ccccc43)CC2)c(C)c1	.	.	18%	8%
C#CCNC(=O)C1=C[C@H](c2ccccc2)C[C@H](OCCCCO)O1	20%	?	8%	14µM*
SMILES	AmpC inh no detg	Giardia FBPA inh	AmpC detergent	Sm TGR inh
O=C(CCC1CCCCC1=O)c1ccccc1 (stereo unspecified)	1%	7%	-15%	7%
CCOc1ccc(CNC(=O)Nc2ccc3c(c2)N(C)C(=O)c2ccccc2S3)cc1	.	.	4%	-13%
Cc1nn(-c2ccccc2)c(C)c1C(=O)OCC(=O)NCc1ccco1	-11%	1%	3%	18µM*
COc1ccc(-n2ncc(C(=O)Nc3ccc4c(c3)OCO4)c2C2CCN(C(=O)OC(C)(C)C)CC2)cc1	.	.	19%	5%
COc1ccc(OC)c(/C=N/NC(=O)c2ccc(Cn3cc([N+](=O)[O-])cn3)o2)c1	40µM*	4%	?	3%
O=S1(=O)C=C(Sc2nc3cc(Cl)ccc3o2)c2ccccc21	-35%	0%	-1%	1.6µM*
Cc1ccc(-c2nc3ccccc3[nH]2)cc1NC(=O)c1ccco1	-51%	-5%	-1%	-2%
O=C(O)c1ccc2c(c1)C(=O)N([C@H](Cc1ccccc1)C(=O)O)C2=O	-5%	4%	?	2%
COC(=O)CSc1nnc(CSc2nc(C)cc(C)n2)n1Cc1ccco1	22%	-4%	-1%	40µM*
CCC[C@H](NC(=O)[C@H](Cc1ccc(O[S+](=O)([O-])O)cc1)NC(=O)OC(C)(C)C)C(=O)NCC(=O)N[C@@H](Cc1c[nH]c2ccccc12)C(=O)N[C@@H](CCC)C(=O)N[C@@H](CC(=O)OCCc1ccccc1)C(=O)O	.	11%	.	.
O=C(NC1CCCCCC1)C(=O)NC1CC1	-4%	10%	-7%	-16%
COc1ccc(/C=C2\CCc3c2nc2ccccc2c3C(=O)O)cc1OC	-19%	-16%	-15%	-15%
COc1cccc2cc(C(C)=O)c(=O)oc12	-11%	1%	?	-3%
Cc1cc(Br)cc2c1NC(=O)C2(c1c(C)n(C)n(-c2ccccc2)c1=O)c1c(C)n(C)n(-c2ccccc2)c1=O	60%	-3%	2%	45µM*
CCc1ccc(C(=O)/C=C/c2ccc([N+](=O)[O-])o2)cc1	-22%	-3%	0%	3.2µM*
Cc1cc2oc(C(=O)N(Cc3ccco3)C3CCS(=O)(=O)C3)cc(=O)c2cc1Cl (stereo unspecified)	?	0%	-9%	50µM*
COc1cccc(N2C(=O)[C@H]3C(C(=O)c4cnccn4)=NN[C@H]3C2=O)c1	-27%	?	-12%	45µM*
NS(=O)(=O)c1ccc(NC(=O)/C=C/c2ccco2)cc1	-29%	1%	-14%	6.3µM*
CC(OC(=O)c1cccc(-n2cnnn2)c1)C(=O)Nc1ccc(F)cc1Cl (stereo unspecified)	0%	.	0%	-3%
CCOC(=O)c1ccc(N2C(=O)CC(N(C)CCc3ccc(OC)c(OC)c3)C2=O)cc1 (stereo unspecified)	122%	-6%	0%	45µM*
COCCCNc1nc2nonc2nc1N1CCC(C(C)N2CCOCC2)CC1 (stereo unspecified)	25%	6%	-1%	23%
Cc1ccc(C2/C(=C(/O)c3cnn(-c4ccccc4)c3C)C(=O)C(=O)N2CCN2CCOCC2)o1 (stereo unspecified)	27%	-26%	6%	22µM*
CCC(=O)Nc1ccc(NCc2ccc(-c3ccccc3)cc2)cc1	-28%	?	?	-2%
O=C1CCC(=O)N1CC(=O)N1CCCc2ccccc21	-11%	-6%	?	0%
CCOC(=O)c1c(OCC)[nH]c2c1cc(O)c1ccccc12	-46%	20µM*	-13%	6%[11.4 µM]
